# Only some compounds are listed: those with a hit (about 7% of all), similar ones and a draw of the others.
# D3 ag: qHTS of D3 Dopamine Receptor Agonist: qHTS; D3R DiscoveRx beta-arrestin cells, luminescence, 90 min; max activation, %; hit rate 0.58% among 410,000; AID 652048, 2013; in the data active = max activation above about 30%; note: 0% is about no effect
# Target sequence (P35462 whole entry, looked up): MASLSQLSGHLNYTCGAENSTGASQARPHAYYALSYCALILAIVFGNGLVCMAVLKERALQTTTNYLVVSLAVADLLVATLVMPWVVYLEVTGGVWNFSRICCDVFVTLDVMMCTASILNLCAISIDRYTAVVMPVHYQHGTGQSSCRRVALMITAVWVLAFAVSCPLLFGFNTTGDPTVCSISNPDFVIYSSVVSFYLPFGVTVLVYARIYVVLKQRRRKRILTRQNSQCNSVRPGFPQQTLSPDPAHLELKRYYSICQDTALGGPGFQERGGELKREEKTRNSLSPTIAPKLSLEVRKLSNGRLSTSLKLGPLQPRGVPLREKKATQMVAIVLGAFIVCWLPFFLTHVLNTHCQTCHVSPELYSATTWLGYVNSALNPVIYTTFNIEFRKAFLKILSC
#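 Agonist-mode cell screen: cells plated at 1500/well and incubated overnight at 37 °C, then exposed to library compounds for 90 min at 37 °C. Detection reagent was added for 30–60 min at room temperature, and luminescence was read.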
# DRD3 antagonist: qHTS of D3 Dopamine Receptor Antagonist: qHTS. hit rate 2.5% among 360,000. AID 652054, 2013. max response, negative = inhibition, %. D3R cells, DiscoveRx beta-arrestin luminescence, antagonist mode; hits give low values. D(3) dopamine receptor (Homo sapiens), P35462; in the data active = max response below about -50%; inconclusive = no clear call, values can overlap the other calls; note: % is set by controls: 0 for no effect and ±100 for the full control effect
#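 Cells plated overnight at 1500 cells/well, then exposed to library compounds with dopamine controls for 90 minutes at 37 degrees C. DiscoveRx reagent added for 30–60 minutes at room temperature; luminescence read, quantitative HTS format.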
# a7 integrin act: qHTS for Activators of Integrin-Mediated Alleviation for Muscular Dystrophy | alpha7betagal myoblasts, beta-gal FDG fluorescence, 48 h | Potency, µM (highest dose often 38.3 µM), inactives show at the top dose activation, hits mostly activators | hit rate 0.064% among 350,000;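 note: potency is the fitted concentration of half-maximal effect; 100% = response of the positive control SU9516; nearly all actives have a fitted effect of over 60% in size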
#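 Alpha7betagal+/- myoblasts (passage 13) were plated 16-24 hr, then exposed to compounds (1:260 dilution of DMSO stock) for 48 hours at 37C. After MPER lysis, β-galactosidase reporter activity was read as FDG fluorescence (ex 480/em 540) after 30 minutes.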
# ATXN viability: Viability Counterscreen for Primary qHTS for Inhibitors of ATXN expression | AID 651635, 2014 | hit rate 0.49% among 400,000 | Potency, µM (series often up to 56.7 µM), actives largely listed as cytotoxic | S2 cells (HEK-293 line with an ATXN2-luciferase reporter) viability, CellTiter-Fluor protease fluorescence, 24 h; note: potency is the fitted concentration of half-maximal effect; nearly all actives have a fitted effect of over 40% in size
# IL1B secr inh: qHTS for Inhibitors of Inflammasome Signaling: IL-1-beta AlphaLISA Primary Screen; THP-1 LPS/ATP IL-1B secretion, AlphaLISA, 16 h; hits give low values; AID 743279, 2014; hit rate 4.7% among 360,000; activity change, % at 57.5 µM; in the data active = activity change below about -50%; inconclusive = mostly about -30% to -49%; note: % is set by controls: 0 for no effect and ±100 for the full control effect
#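 Secreted IL-1B measured by AlphaLISA bead assay after 16 h compound exposure of THP-1 cells; compounds (final up to 57.5 uM) added 1 h before LPS (250 ng/mL) and ATP (1.25 mM) stimulation; lower signal means less secretion.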
# ATXN2 expr inh: Primary qHTS for Inhibitors of ATXN expression; hit rate 0.72% among 360,000; Potency, µM (top dose mostly 57 µM), for inactives: at the highest dose activity change, negative = inhibition, actives largely listed as inhibitors; HEK-293 ATXN2-luciferase reporter, luminescence, 24 h; note: potency is the fitted concentration of half-maximal effect; % is set by controls: 0 for no effect and ±100 for the full control effect; nearly all actives have a fitted effect of over 55% in size
#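 ATXN2-luciferase reporter cells (luciferase flanked by upstream and downstream ATXN2 gene portions) were treated 24 h at 37 °C with compounds at up to 57 uM. SteadyGlo luminescence gave expression; GF-AFC fluorescence gave viability.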
# Active calls of the source: *; i = inactive; ? = inconclusive; nt = not tested or not shown; [ ] = remark or other dose. Unless noted, calls come from the whole dose curve; as a rule, active = well fitted curve in the direction sought with a large enough effect; inconclusive = small, poorly fitted or top-dose-only effect, or another doubt; inactive = no such curve, though single readings can be large; an effect the other way counts as inactive or inconclusive.
SMILES,D3 ag,DRD3 antagonist,a7 integrin act,ATXN viability,IL1B secr inh,ATXN2 expr inh
COc1cccc(-n2nnc(-c3nc(-c4cccs4)no3)c2N)c1,2,nt,nt,i,nt,52%
COc1ccc(OC)c(CN2CCN(CCCc3ccccc3)C(CCO)C2)c1 (stereo not given),-26,-87*,7%,i,9,-25%
CSc1ccc(CN2CCC(C)(Oc3cccc(C#N)c3)C2)cc1 (stereo not given),-6,?,nt,i,-3,-19%
Cc1cc(Nc2ccccc2)nc(NCc2ccccc2)n1,-9,?,-51%,i,-88*,?
Cn1c(SCc2ccccc2F)nc2cccnc21,18,37,-82%,i,-5,0%
Cc1ccc(-c2nc(-c3ccccn3)no2)cc1,3,11,11%,i,0,2µM*
Cc1ccc2[nH]c(=O)c3cc(C(=O)NCC4CCCO4)sc3c2c1 (stereo not given),5,14,-25%,?,-81*,-29%
O=C(N/N=C/c1ccc(O)cc1)c1csc2c1CCCC2,3,9,-21%,?,-62*,27%
CC1(c2ccccc2)O[C@@H]2C[C@H]3[C@@H]4CCC5=CC(=O)C=C[C@]5(C)[C@@]4(F)[C@@H](O)C[C@]3(C)[C@]2(C(=O)CO)O1 (stereo not given in full),-7,-19,-3%,i,-67*,0%
C[C@H](c1ccccc1)N1C[C@H](COCc2ccccc2)Oc2cc(N3CC[C@H](O)C3)ccc2S1(=O)=O,4,6,nt,?,-5,0%
COC(CNC(=O)C1CCC(CNS(=O)(=O)c2c(C)cc(C)cc2C)CC1)OC (stereo not given),-2,-10,-16%,i,2,nt
Cc1nc2n(c(=O)c1CCN1CCC(C(=O)c3ccc(F)cc3)CC1)CCS2,nt,nt,nt,i,nt,?
CCNc1nc(NC(C)(C)C)nc(N2CCCCC2)n1,-11,?,-51%,?,-81*,0%
CC(CN1CCCCCC1)C(=O)NN (stereo not given),2,-2,-25%,i,10,-13%
O=C(c1ccccc1)C1CCN(C(=O)c2cccs2)CC1,4,4,9%,i,nt,-5%
Cc1cccc(C(=O)Nc2ccc(C(=O)N/N=C/c3ccc(C)o3)cc2)c1,0,-15,-1%,i,-52*,-4%
CC1CN(CCOCCOc2ccccc2-c2ccccc2)CC(C)O1 (stereo not given),-20,-21,-17%,i,13,nt
CC(=O)N1C(=O)NC(c2ccccc2)=C([N+](=O)[O-])C1c1ccccc1 (stereo not given),-6,10,0%,i,-7,-22%
O=C(NCCN1CCC(n2c(=O)[nH]c3ccccc32)CC1)c1ccc(F)c(F)c1,-12,-93*,nt,?,nt,-10%
CC(Oc1cccc(Cl)c1)C(=O)Nc1cc(S(=O)(=O)N2CCOCC2)ccc1N1CCCC1 (stereo not given),5,20,5%,i,4,7%
COc1cc(OC)cc(C(=O)N2CCC(N3CCN(c4ccccc4)CC3)CC2)c1,8,-63*,-21%,i,-25,-8%
O=S(=O)(Nc1ccc(-c2csc(-c3ccccc3)n2)cc1)c1ccccc1,5,12,-15%,?,-102*,-38%
CN(C)c1ccc(C(c2ccc(N(C)C)cc2)c2ccc([N+](=O)[O-])cc2)cc1,-21,-20,11%,i,-50*,-4%
COc1ccc(N(C)S(=O)(=O)c2cccc(C(=O)NC3CCCC3)c2)cc1,-7,-9,21%,?,?,-11%
C=CCn1c(O)c(C2=c3ccccc3=NC2=O)s/c1=N/c1nccs1,2,-1,-21%,i,15,-8%
SMILES,D3 ag,DRD3 antagonist,a7 integrin act,ATXN viability,IL1B secr inh,ATXN2 expr inh
CCOC(=O)C(Cc1ccc(O)cc1)NC(=O)CNC(=O)C(CC(C)C)NC(=O)OC(C)(C)C (stereo not given),2,14,1%,i,-99*,1%
OCC(CBr)(CBr)CBr,-5,-54*,nt,i,19,-1%
C[C@H](CO)N1C[C@H](C)[C@@H](CN(C)Cc2ccncc2)Oc2ncc(Br)cc2C1=O,-17,-114*,5%,?,23,5%
COC(=O)C[C@H]1c2cc(C(F)(F)F)ccc2S(=O)(=O)N1Cc1ccc(OC)cc1,48*,8,19%,i,32,-4%
O=C(c1cn(Cc2ccccc2)nc1-c1ccc(Cl)cc1)N1CCN(c2ccccn2)CC1,-9,6,-9%,?,-11,-10%
Cc1nc2sc(-c3ccccc3)cc2c(=O)n1-n1cccc1,0,7,4%,i,-63*,17%
COc1ccccc1N1CCN(C(=O)c2ccc3c(Cl)c4c(nc3c2)CCCC4)CC1,3,8,-22%,?,-87*,-17%
Cc1ccc(C(=O)NCCN2CCN(C(=O)c3ccc(C)c(C)c3)CC2)cc1C,-28,-98*,-22%,i,3,-20%
Cc1c(CCOC(=O)CC23CC4CC(CC(C4)C2)C3)sc[n+]1Cc1ccccc1,0,?,-56%,i,?,4%
CCOC(=O)CSc1ccc(-c2nc3ccccc3[nH]2)cn1,-1,-14,15%,i,-82*,2%
CCC(CC)C(=O)Nc1cccc(/C(C)=N/NC(=O)c2ccccc2Cl)c1,4,1,-10%,i,-6,8%
CCN=C1S/C(=C\c2cn(C(C)=O)nc2-c2ccccc2)C(=O)N1CC,64*,58,-6%,i,-4,-7%
Cc1occc1C(=O)N/N=C/c1ccc(-c2ccccc2)cc1,-10,-15,?,i,?,1%
CCCCNC(=O)c1ccc2c(c1)N(CC)C(=O)c1ccccc1S2(=O)=O,2,13,14%,i,-18,3%
O=C(O)CN1C(=O)COc2ccc(S(=O)(=O)N3CCCCCC3)cc21,-1,-19,-10%,i,14,14%
Oc1c(C(Nc2cccc(C(F)(F)F)c2)c2cccnc2)ccc2cccnc12 (stereo not given),-2,?,-28%,i,38,?
CCN(CC)S(=O)(=O)c1ccc(N=NC2=C(O)CC(C)(C)CC2=O)cc1,-17,-1,-22%,i,-55*,-6%
CN1CCN(NC(=O)CN2C(=O)/C(=C/c3ccccc3Cl)SC2=S)CC1,-4,-64*,-25%,i,-6,3%
CCOc1c2ccc(C(=O)N[C@H](C)C3CCCCC3)cc2nn1CC,-9,-82*,-11%,i,8,-6%
